The nature of assay [1]: IUF_NPC3_neuronal_differentiation_120hr: Leibniz Research Institute for Environmental Medicine (IUF) 120-hour Neuronal Differentiation Assay (NPC3) (AID 2284301; active means hit-call score of the fitted dose curve at least 0.9, where 1 is the maximum; inactive means score below 0.9). Put shortly: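 Value is percent TUBB3-positive neurons among Hoechst-stained nuclei in the migration area, scored by trained CNN after 120 h differentiation. Primary hNPC spheres on poly-D-lysine/laminin, N2 medium, continuous dosing from day 0, half-refeed day 3; DMSO reference.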

The nature of assay [2]: IUF_NPC4_neurite_length_120hr: Leibniz Research Institute for Environmental Medicine (IUF) 120-hour Neuronal Morphology Assay for Neurite Length (NPC4) (AID 2284302; active means hit-call score of the fitted dose curve at least 0.9, where 1 is the maximum; inactive means score below 0.9). Put shortly: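 Neurite length, the mean in um across TUBB3-stained neurons, is derived by skeletonization of high-content images after 120 h differentiation. Compound exposure, 7 concentrations plus solvent control, ran from plating of hNPC spheres on poly-D-lysine/laminin, with medium half-replaced on day 3.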

A short description of assay [3]: IUF_NPC5_oligodendrocyte_differentiation_120hr: Leibniz Research Institute for Environmental Medicine (IUF) 120-hour Oligodendrocyte Differentiation Assay (NPC5) (AID 2284304).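 Further: share of O4-positive cells among Hoechst nuclei found by CNN image analysis.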 The procedure:
IUF_NPC2-5 is a cell-based, multiplexed assay that uses hNPC, a human primary neural progenitor cells, with measurements taken at 72 or 120 hours after chemical dosing in a 96-well plate. Human neural progenitor cells (hNPC) are generated from human fetal brain cortex at gestational week (GW) 16-19. In the neural progenitor cell migration and differentiation assay (NPC2-5), hNPCs grown as spheres are plated on an extracellular matrix and migrate and differentiate out of the sphere core. The processes radial glia migration, neuronal and oligodendrocyte migration as well as neuronal differentiation, neuronal morphology and oligodendrocyte differentiation are studied using automated phase contrast imaging and automated fluorescence imaging in combination with high content image analysis. In parallel, the cell viability is assessed using an alamar blue viability assay and the cytotoxicity using a lactate dehydrogenase dependent membrane integrity assay.IUF_NPC5_oligodendrocyte_differentiation_120hr is one of 12 assay components measured from the IUF_NPC2-5 assay. Oligodendrocyte differentiation at 120 hr is determined as the number of all O4-positive cells in percent of the number of Hoechst-positive nuclei in the total neurosphere migration area (see IUF_NPC2a_ glia_migration_120hr) after 120 hr of migration/differentiation. Oligodendrocytes are automatically identified using a convolutional neural network (CNN) that was trained using manually annotated images of differentiated oligodendrocytes.Data from the IUF_NPC5_oligodendrocyte_differentiation_120hr component was analyzed at the endpoint IUF_NPC5_oligodendrocyte_differentiation_120hr in the positive analysis fitting direction relative to DMSO as the negative control and baseline of activity. Using a type of differentiation reporter, loss-of-signal activity can be used to understand developmental effects.
(§1) Culture protocol: After the cell expansion period the cells are cultured for up to four weeks in which they are passaged every week as described in 3.6. Between one to three days after passaging spheres at a size of 0.3 mm are picked for the test method. For the assessment of neural progenitor cell migration and differentiation, the spheres are plated on poly-D-lysine/laminin coated 96-well flat bottom plates in differentiation medium (N2) to initiate migration and differentiation. Thereby one 0.3 mm big sphere is plated in the middle of a well. The differentiation medium consists of DMEM and Ham's F12 at a ratio of 3 to 1 supplemented with 1% N2 and 1% penicillin and streptomycin. Within 5 days NPCs radially migrate out of the sphere core and differentiate into radial glia cells (nestin positive), neurons (TUBB3 positive), oligodendrocytes (O4 positive) and astrocytes (GFAP positive). Cultivation during the test method is performed at 37C and 5% CO2 at a ph of 7.2-7.6.Exposure: 0.3 mm big hNPC are plated in the already prepared test conditions. Exposure starts at day 0 of differentiation and is continued over five days of differentiation until the experiment is terminated. Cells are fed with fresh medium at day 3 of differentiation. Therefore, half of the test condition solution (e.g. solvent control or compound dilution) is replaced by freshly prepared test condition solution.Test Method: Migration distance and cytotoxicity is determined after 72 hours based on brightfield images of each well. The assay is terminated by the assessment of cell viability and cytotoxicity as well as cell fixation after 120 h. Immunocytochemistry is performed for Hoechst positive nuclei, TUBB3 positive neurons and O4 positive oligodendrocytes. On the ICC images, migration after 120 hours, neuronal and oligodendrocyte number, neuronal morphology and neuron/oligodendrocyte specific migration is assessed. immunocytochemical staining (ICC) generates an image for each sphere. […]

Assay [4] in a line: IUF_NPC4_neurite_area_120hr: Leibniz Research Institute for Environmental Medicine (IUF) 120-hour Neuronal Morphology Assay for Neurite Area (NPC4) (AID 2284305). In short, it runs like this: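 Neurite area (pixels, nuclei excluded) of TUBB3-positive neurons from hNPC spheres differentiating 5 days under continuous exposure at 37 C, 5% CO2. High-content imaging; loss of signal versus DMSO control across 7 concentrations.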

A short description of assay [5]: IUF_NPC2-5_cytotoxicity_72hr: Cytotoxicity Assessment at 72 hours in the Leibniz Research Institute for Environmental Medicine (IUF) Neural Progenitor Cell Migration and Differentiation Assay for Cytotoxicity (NPC2-5) (AID 2284306).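 Further: LDH release into supernatant measured by resorufin fluorescence marking membrane damage.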 Put shortly: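 Membrane-integrity cytotoxicity at 72 h, read as LDH-driven resorufin fluorescence in supernatant. hNPC spheres from fetal cortex differentiate on coated plates in N2 medium, 37C, 5% CO2; seven serial compound concentrations plus solvent control (DMSO ≤0.1%).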

Assay [6] is described as follows: IUF_NPC2-5_cytotoxicity_120hr: Cytotoxicity Assessment at 120 hours in the Leibniz Research Institute for Environmental Medicine (IUF) Neural Progenitor Cell Migration and Differentiation Assay (NPC2-5) (AID 2284307). In short, it runs like this: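 Membrane-integrity loss is quantified by LDH in supernatant after five days of exposure of migrating, differentiating human fetal NPC spheres; seven serially diluted concentrations are tested with DMSO kept at or below 0.1%.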

Assay [7] is described as follows: IUF_NPC2-5_cell_number_120hr: Cell Number Assessment at 120 hours in the Leibniz Research Institute for Environmental Medicine (IUF) Neural Progenitor Cell Migration and Differentiation Assay (NPC2-5) (AID 2284308; active means hit-call score of the fitted dose curve at least 0.9, where 1 is the maximum; inactive means score below 0.9;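 further: count of Hoechst-stained nuclei in migration zone around plated human neural progenitor spheres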). The procedure: IUF_NPC2-5 is a cell-based, multiplexed assay that uses hNPC, a human primary neural progenitor cells, with measurements taken at 72 or 120 hours after chemical dosing in a 96-well plate. Human neural progenitor cells (hNPC) are generated from human fetal brain cortex at gestational week (GW) 16-19. In the neural progenitor cell migration and differentiation assay (NPC2-5), hNPCs grown as spheres are plated on an extracellular matrix and migrate and differentiate out of the sphere core. The processes radial glia migration, neuronal and oligodendrocyte migration as well as neuronal differentiation, neuronal morphology and oligodendrocyte differentiation are studied using automated phase contrast imaging and automated fluorescence imaging in combination with high content image analysis. In parallel, the cell viability is assessed using an alamar blue viability assay and the cytotoxicity using a lactate dehydrogenase dependent membrane integrity assay.IUF_NPC2-5_cell number_120hr is one of 12 assay components measured from the IUF_NPC2-5 assay. The cell number at 120 hr is assessed as the number of all Hoechst-positive nuclei identified in the migration area (see IUF_NPC2a_ glia_migration_120hr).Data from the IUF_NPC2-5_cell_number_120hr component was analyzed at the endpoint IUF_NPC2-5_cell_number_120hr in the positive analysis fitting direction relative to DMSO as the negative control and baseline of activity. Using a type of viability reporter, gain or loss-of-signal activity can be used to understand viability effects.
as §1, with “sphere. The plates are scanned using an automated high content imaging device and all nuclei and their positions are determined automatically based on their intensity and size. Images are imported to the Omnisphero software to run the image analysis that measures the following endpoints. The method is set up for 8 test conditions including 7 compound concentrations and one SC. The test conditions are prepared in a serial dilution from the stock solution.” for “sphere.”

Assay [8] in a line: VALA_TUBHUV_Agonist_CellCount: Viability Assessment in the VALA Sciences human Umbilical Vein Endothelial Tubule Formation (TUBHUV) Agonism Assay (AID 2284309). In short, it runs like this:
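Viability endpoint by fluorescent imaging of fixed nuclear/CD31-stained HUVEC–HDF co-cultures. Readout is cell count, fitted upward against 0.1% DMSO. Compound exposure was 72 h in 10 ng/ml VEGF, after 3-day co-culture priming.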

Assay [9] can be described thus: VALA_TUBIPS_Agonist_TubuleLength: VALA Sciences human iPS-derived Endothelial Tubule Formation (TUBIPS) Agonism Assay (AID 2284311). The procedure:
VALA_TUBIPS_Agonist is a cell-based, multiplexed assay that uses human iPS-derived endothelial cells (iPSC). Measurements were taken 72 hours after chemical dosing in a 96-well plate.VALA_TUBIPS_Agonist_TubuleLength is the one of two assay components measured from the VALA_TUBIPS_Agonist assay. It is designed to make measurements of tubulogenesis, a form of morphology reporter, as detected with fluorescence intensity signals by HCS Fluorescent Imaging technology. This VALA_TUBIPS1 assay was designed to detect chemical activation of tubulogenesis, i.e. agonism.Data from the assay component VALA_TUBIPS_Agonist_TubuleLength was analyzed at the endpoint, VALA_TUBIPS_Agonist_TubuleLength, in the positive analysis fitting direction relative to DMSO as the negative control and baseline of activity. Using a type of morphology reporter, gain-of-signal activity can be used to understand developmental effects. To generalize the intended target to other relatable targets, this assay endpoint is annotated to the neurodevelopment intended target family, where the subfamily is tubulogenesis.
[…]

A short description of assay [10]: VALA_TUBHUV_Antagonist_CellCount: Viability Assessment in the VALA Sciences human Umbilical Vein Endothelial Tubule Formation (TUBHUV) Antagonism Assay (AID 2284310). In short, it runs like this: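 Read-out is imaged cell count after nuclear and CD31 staining, fitted against 0.1% DMSO vehicle. Compounds were added for 3 days, in 10 ng/ml VEGF assay medium, to HUVEC–HDF co-cultures pre-grown 3 days.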

Among the data in PubChem BioAssay (EPA / NIEHS) are outcome and AC50 values, retold here.

As a reminder, the AC50 is the concentration giving half of the maximal activity seen.

Structures are written as SMILES. Inconclusive results are not listed. Active and inactive are the calls of the source. How the source made its calls, unless noted: active means hit-call score of the fitted dose curve at least 0.9, where 1 is the maximum; inconclusive means response in the unintended direction; inactive means score below 0.9.

With `CSC(=O)c1cccc2nnsc12`, the result in [1], in assay [2], in assay [3], in assay [4], in [5] and in assay [6] was inactive. The result in assay [7] was inactive.

Consider `S=C(S)NCCNC(=S)S.[Mn+2].[S-]C([S-])=NCCN=C([S-])[S-].[Zn+2]`, for which the result in assay [1], in assay [2], in assay [3], in assay [4], in [5] and in assay [6] was inactive. The outcome in assay [7], in assay [8] and in [9] was inactive.

For the compound `CCN(CC)C(=O)c1cccc(C)c1`, the call in assay [1], in [2], in assay [3], in [4], in assay [5] and in assay [6] was inactive. Also, the compound was classed as inactive in assay [7].

In the case of `C#CCOC(=O)[C@@H](C)Oc1ccc(Oc2ncc(Cl)cc2F)cc1`, the compound was called inactive in [1], in assay [2], in [4], in assay [5], in assay [6] and in assay [7].

For the compound `N[C@@H](Cc1cc(I)c(Oc2ccc(O)c(I)c2)c(I)c1)C(=O)O`, the compound was called inactive in [8], in assay [10] and in assay [9].

With `CC(C)CCCCCCc1ccc(O)cc1`, the outcome in [8] and in [9] was inactive.

As for `CCCN(CCC)C(=O)SCC`, the compound was called inactive in [1], in assay [2], in [3], in assay [4], in assay [5] and in [6]. In addition, in assay [7], the compound was called inactive.

For the compound `O=C(O)c1ccccc1`, the call in assay [1], in assay [2], in [3], in [4], in assay [5] and in assay [6] was inactive. Besides, the result in assay [7] was inactive.

For the compound `S=C([S-])NCCNC(=S)[S-].[Mn+2]`, the compound was classed as inactive in assay [1], in [2], in assay [3], in [4], in assay [5] and in assay [6]. Also, in [7], the outcome was inactive.

Take `CC(C)(c1ccc(O)cc1)c1ccc(O)cc1`: the compound was classed as inactive in assay [1], in assay [2], in [3], in assay [4], in assay [5] and in assay [6]. For the same compound, the outcome in assay [7], in assay [8], in assay [10] and in assay [9] was inactive.

`Cc1nn(C)c(Oc2ccccc2)c1C=NOCc1ccc(C(=O)OC(C)(C)C)cc1`: the call in [1], in assay [2], in [3], in [4], in assay [5] and in assay [6] was inactive. The AC50 in assay [7] is 5.04 µM (active).
